# Source: PubChem BioAssay (Tox21)
# Unmarked numbers belong to inactive results. Inconclusive results are not listed. Where a call stands in place of a potency, no number is given. The source made the active and inactive calls. Unless noted, the call rests on the fitted dose curve; in most records, active means well fitted curve in the direction sought with a large enough effect in the repeat runs; inconclusive means weak or mixed curves; inactive means no such curve, though single readings can be large; an effect the other way counts as inactive or inconclusive.
# Experiments:
# [1] = biological target: Nuclear receptor subfamily 1 group I member 3 (Homo sapiens) (UniProt Q14994); assay: qHTS assay to identify small molecule antagonists of the constitutive androstane receptor (CAR) signaling pathway (AID 1224838);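 further: HepG2 cells stably expressing hCAR with CYP2B6 luciferase reporter stimulated by CITCO; nearly all actives have a fitted effect of over 40% in size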; further: potency means the concentration at half of the fitted maximal effect
# Outline: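 Antagonism measured as luciferase signal (ONE-Glo, 30 min, room temperature) in CAR-stimulated cells: HepG2-CYP2B6-hCAR double-stable line exposed 24 hr at 37 C to compound in a 15-point series plus 50 nM CITCO.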
# [2] = biological target: Nuclear receptor subfamily 1 group I member 3 (Homo sapiens) (UniProt Q14994); assay: qHTS assay to identify small molecule agonists of the constitutive androstane receptor (CAR) signaling pathway (AID 1224839); further: nearly all actives have a fitted effect of over 15% in size; further: potency means the concentration at half of the fitted maximal effect;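 on activation: HepG2 cells stably carrying human CAR and a CYP2B6 luciferase reporter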
# Outline: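 Luminescence read-out (ONE-Glo, 30 min, room temperature) from double-stable HepG2-CYP2B6-hCAR cells exposed 24 h to 15-point compound series in presence of 0.75 uM PK11195 final.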
# [3] = qHTS assay to identify small molecule antagonists of the estrogen related receptor signaling pathway with the pleiotropic PPARgamma coactivator (PGC) from Tox21 10K library - cell viability counter screen (AID 1224840; active means well fitted cell-killing curve with a large enough effect in the repeat runs, not every such curve was filed as active; further: nearly all actives have a fitted effect of over 40% in size; further: potency means the concentration at half of the fitted maximal effect)
# Outline: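 Counter-screen for cytotoxicity: after 17.5 h compound exposure at 37 C, CellTiter-Fluor reagent added to PGC/ERR cells for 30 min and fluorescence read. Cells were seeded at 2,000 per well 6 h before dosing.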
# [4] = qHTS assay to identify small molecule antagonists of the estrogen related receptor signaling pathway with the pleiotropic PPARgamma coactivator (PGC) from Tox21 10K library (AID 1224841; call rule not given here; further: actives are mostly falling curves and most rising ones were filed inactive; nearly all actives have a fitted effect of over 50% in size; further: potency means the concentration at half of the fitted maximal effect)
# Outline: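 Luminescence (One-Glo, 30 min at room temperature) after 18 h compound treatment at 37 C of PGC/ERR reporter cells plated at 2,000 cells/well and settled 6 h beforehand.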
# [5] = biological target: Thyrotropin receptor (Homo sapiens) (UniProt P16473); assay: qHTS assay to identify small molecule agonists of the thyroid stimulating hormone receptor (TSHR) signaling pathway (AID 1224843; calls by dose curve; further: nearly all actives have a fitted effect of over 45% in size; further: potency means the concentration at half of the fitted maximal effect)
# Outline: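 Using 15 concentrations per compound in triplicate, cAMP production was monitored in TSHR-HEK293 cells after 30 min compound incubation at RT; HTRF reagents followed, with fluorescence intensity recorded after 1 h.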
# [6] = qHTS assay to identify small molecule agonists of the hypoxia (HIF-1) signaling pathway (AID 1224846; active means well fitted activation curve with a large enough effect in the signal ratio in the repeat runs, not every such curve was filed as active; the % refers to the signal ratio)
# Outline: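 Compounds added to ME-180 cells carrying hypoxia-response-element beta-lactamase reporter (0.5% dialyzed FBS, 5 h preplating), 17 h at 37C; agonist activity detected by CCF4-AM B/G FRET read-out.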
# [7] = qHTS assay to identify small molecule antagonists of the estrogen related receptor (ERR) signaling pathway from Tox21 library (AID 1224848); further: nearly all actives have a fitted effect of over 50% in size; further: potency means the concentration at half of the fitted maximal effect
# Outline: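 Tox21 10K compounds in DMSO tested for ERR pathway antagonism in NTP's ERR cell line; 18 h, 37 C exposure; ONE-Glo luminescence.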
# [8] = qHTS assay to identify small molecule agonists of the estrogen related receptor (ERR) signaling pathway from Tox21 library (AID 1224849; calls by dose curve; further: nearly all actives have a fitted effect of over 15% in size); settings: ERR reporter cell line, ONE-Glo luciferase, 18 h; at 92.4 µM (top of the series) unless noted
# Outline: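 Luminescent agonist read-out (One-Glo, 30-minute room-temperature incubation) following 18-hour compound treatment at 37 C of the ERR cell line, which had been plated 6 hours before dosing.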
# [9] = qHTS RealTime-Glo MT Cell Viability Assay in HepG2 cells - 24 hour (AID 1224867); further: nearly all actives have a fitted effect of over 50% in size; further: potency means the concentration at half of the fitted maximal effect
# Outline: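 HepG2 cells (600/well) were dispensed with RealTime-Glo reagents, incubated 5 h at 37 °C, then treated with compounds in DMSO for up to 40 h. Nonlytic NanoLuc luminescence reflecting viable cells was read at each stated time point.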
# [10] = A CellTox Green Cytotoxicity Assay to monitor cytotoxicity in HEK293 cells - 0 hour (AID 1224869); further: nearly all actives have a fitted effect of over 50% in size
# Outline: (§1)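 Fluorescence from a DNA-binding dye excluded by viable cells was measured repeatedly in the same HEK293 wells (600 cells/well) during continuous compound exposure at 37 C. Each assay gives one read point: 0, 8, 16, 24, 32 or 40 h.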
# [11] = qHTS RealTime-Glo MT Cell Viability Assay in HepG2 cells - 40 hour (AID 1224870); further: nearly all actives have a fitted effect of over 50% in size; further: potency means the concentration at half of the fitted maximal effect
# Outline: (§2)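 HepG2 cells mixed with RealTime-Glo MT reagents (NanoLuc plus cell-permeant prosubstrate) were seeded at 600 cells/well, incubated 5 h at 37 C/5% CO2, then pinned with compounds in DMSO; nonlytic luminescence tracked viability during 40 h treatment.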
# [12] = A CellTox Green Cytotoxicity Assay to monitor cytotoxicity in HEK293 cells - 40 hour (AID 1224871); further: nearly all actives have a fitted effect of over 45% in size; further: potency means the concentration at half of the fitted maximal effect
# Outline: as §1
# [13] = qHTS RealTime-Glo MT Cell Viability Assay in HepG2 cells - 8 hour (AID 1224873); further: nearly all actives have a fitted effect of over 55% in size
# Outline: as §2
# [14] = qHTS assay to identify small molecule agonists of the estrogen related receptor signaling pathway with the pleiotropic PPARgamma coactivator (PGC) from Tox21 10K library (AID 1224842); further: nearly all actives have a fitted effect of over 15% in size
# Outline: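 PGC/ERR reporter cells (NTP line) were seeded 2,000 per well, rested 6 h at 37 C/5% CO2, then pin-dosed with compounds in DMSO for 18 h at 37 C; luciferase read by One-Glo luminescence after 30 min at room temperature.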
# [15] = qHTS assay to identify small molecule agonists of H2AX (AID 1224845; active means well fitted activation curve with a large enough effect in the signal ratio in the repeat runs, not every such curve was filed as active; the % refers to the signal ratio)
# Outline: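 Wild-type CHO-K1 cells plated overnight, then exposed 3 hr at 37C to compounds at 15 concentrations (0.76% DMSO). Lysed, then HTRF anti-pH2AX(S139)-cryptate/anti-H2AX-d2 detection after 24 hr at room temperature; emissions 665 and 620 nm.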
# [16] = qHTS assay to identify small molecule agonists of H2AX - cell viability counter screen (AID 1224847; calls by dose curve; further: nearly all actives have a fitted effect of over 30% in size; further: potency means the concentration at half of the fitted maximal effect)
# Outline: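 CHO-K1 wt, 1000 cells/well, o/n 37C; cpds 15 conc, 3 h 37C, 0.76% DMSO; CellTiter-Glo, 30 min RT, luminescence.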
# [17] = qHTS RealTime-Glo MT Cell Viability Assay in HEK293 cells - 32 hour (AID 1224868); further: nearly all actives have a fitted effect of over 50% in size; further: potency means the concentration at half of the fitted maximal effect
# Outline: (§3)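 HEK293 cells seeded with NanoLuc/prosubstrate reagent, rested 5 h at 37 C, then dosed and kept at 37 C up to 40 h. Nonlytic real-time luminescence from viable cells read at 0, 8, 16, 24, 32 and 40 h.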
# [18] = qHTS RealTime-Glo MT Cell Viability Assay in HEK293 cells - 16 hour (AID 1224872); further: nearly all actives have a fitted effect of over 50% in size; further: potency means the concentration at half of the fitted maximal effect
# Outline: as §3
# [19] = qHTS assay to identify small molecule agonists of the hypoxia (HIF-1) signaling pathway - cell viability counter screen (AID 1224844; calls by dose curve; further: nearly all actives have a fitted effect of over 50% in size; further: potency means the concentration at half of the fitted maximal effect)
# Outline: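 Cytotoxicity measured by CellTiter-Glo ATP luminescence in the wells also read for beta-lactamase signal. Cells were HRE-bla ME-180 (2,000/well, 0.5% dialyzed FBS), exposed to compounds for 17 h at 37C.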
# [20] = qHTS RealTime-Glo MT Cell Viability Assay in HEK293 cells - 40 hour (AID 1224874); settings: RealTime-Glo luminescence; max response: active compounds read low; further: nearly all actives have a fitted effect of over 50% in size; further: potency means the concentration at half of the fitted maximal effect
# Outline: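 Luminescence, which tracks viable cell number through reduction of the prosubstrate to a NanoLuc substrate, was read over continuous 37 C culture. Cells (600/well) were premixed with reagent and rested 5 h before 23 nL of compound in DMSO was pinned.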
# Chain of Thyrotropin receptor (Homo sapiens) (P16473 whole entry, looked up): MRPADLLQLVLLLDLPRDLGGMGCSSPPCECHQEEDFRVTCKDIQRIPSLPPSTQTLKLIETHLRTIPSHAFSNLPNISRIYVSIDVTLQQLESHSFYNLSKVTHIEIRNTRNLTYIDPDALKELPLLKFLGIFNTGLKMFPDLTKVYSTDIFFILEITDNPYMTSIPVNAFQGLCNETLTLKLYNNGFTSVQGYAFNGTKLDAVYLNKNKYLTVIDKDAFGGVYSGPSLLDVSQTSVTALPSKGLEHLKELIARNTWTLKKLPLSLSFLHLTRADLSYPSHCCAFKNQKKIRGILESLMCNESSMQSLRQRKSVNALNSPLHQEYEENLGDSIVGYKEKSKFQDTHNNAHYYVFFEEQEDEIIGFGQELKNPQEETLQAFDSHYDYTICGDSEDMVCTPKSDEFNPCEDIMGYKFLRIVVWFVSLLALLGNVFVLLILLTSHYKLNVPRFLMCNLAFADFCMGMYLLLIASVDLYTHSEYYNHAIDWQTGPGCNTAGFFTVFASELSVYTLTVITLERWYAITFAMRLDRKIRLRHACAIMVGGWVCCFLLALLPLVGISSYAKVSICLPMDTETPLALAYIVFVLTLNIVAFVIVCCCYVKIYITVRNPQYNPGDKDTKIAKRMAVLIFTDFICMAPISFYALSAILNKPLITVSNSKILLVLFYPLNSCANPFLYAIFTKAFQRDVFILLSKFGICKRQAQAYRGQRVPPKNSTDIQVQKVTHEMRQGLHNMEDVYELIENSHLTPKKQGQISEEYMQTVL
# Chain of Nuclear receptor subfamily 1 group I member 3 (Homo sapiens) (Q14994 whole entry, looked up): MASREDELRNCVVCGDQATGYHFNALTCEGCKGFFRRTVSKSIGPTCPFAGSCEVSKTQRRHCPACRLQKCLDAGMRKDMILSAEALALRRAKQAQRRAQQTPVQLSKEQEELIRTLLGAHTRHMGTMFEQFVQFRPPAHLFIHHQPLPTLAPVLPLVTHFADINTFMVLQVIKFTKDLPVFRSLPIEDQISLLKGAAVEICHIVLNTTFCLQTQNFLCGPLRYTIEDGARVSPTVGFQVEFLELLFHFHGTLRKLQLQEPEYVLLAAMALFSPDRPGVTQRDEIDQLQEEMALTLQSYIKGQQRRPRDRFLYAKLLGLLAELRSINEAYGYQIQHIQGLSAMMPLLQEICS
compound,measurement,setting,value
O=C1c2ccccc2C(=O)c2c(Cl)cccc21,Potency,[1],inactive
same,Potency,[2],28.9 µM (active)
same,Potency,[3],inactive
same,Potency,[4],inactive
same,Potency,[5],inactive
same,Potency,[6],inactive
same,Potency,[7],inactive
same,"activity change, positive = activation",[8],1.21% [at 42.5 µM]
same,Potency,[9],inactive
same,Potency,[10],inactive
same,Potency,[11],inactive
same,Potency,[12],inactive
same,Potency,[13],inactive
COC(=O)c1ccc([N+](=O)[O-])cc1,Potency,[1],inactive
same,Potency,[2],inactive
same,Potency,[3],inactive
same,Potency,[14],inactive
same,Potency,[5],inactive
same,Potency,[15],inactive
same,Potency,[6],inactive
same,Potency,[16],inactive
same,Potency,[7],inactive
same,"activity change, positive = activation",[8],1.35%
same,Potency,[9],inactive
same,Potency,[17],inactive
same,Potency,[10],inactive
same,Potency,[11],inactive
same,Potency,[12],inactive
same,Potency,[18],inactive
same,Potency,[13],inactive
N#Cc1nc(Cl)c(Cl)c(Cl)c1Cl,Potency,[1],24.3 µM (active)
same,Potency,[2],inactive
same,Potency,[3],15.4 µM (active)
same,Potency,[4],12.2 µM (active)
same,Potency,[14],inactive
same,Potency,[5],34.4 µM (active)
same,Potency,[19],34.7 µM (active)
same,Potency,[7],9.69 µM (active)
same,"activity change, positive = activation",[8],-76.2%
same,Potency,[9],24.5 µM (active)
same,Potency,[17],2.19 µM (active)
same,Potency,[10],inactive
same,Potency,[11],17.4 µM (active)
same,Potency,[12],1.55 µM (active)
same,Potency,[18],2.45 µM (active)
same,Potency,[20],2.19 µM (active)
COc1cccc(-c2ccc(/C=C\CN3CCCCCC3)cc2Cl)c1,Potency,[1],inactive
same,Potency,[2],inactive
same,Potency,[3],54.2 µM (active)
same,Potency,[4],inactive
same,Potency,[14],inactive
same,Potency,[16],89.3 µM (active)
same,"activity change, positive = activation",[8],-20.2%
same,Potency,[9],43.4 µM (active)
same,Potency,[17],43.4 µM (active)
same,Potency,[10],inactive
same,Potency,[11],43.4 µM (active)
same,Potency,[12],43.4 µM (active)
same,Potency,[18],43.4 µM (active)
same,Potency,[20],43.4 µM (active)
CN1CCN(c2ccccc2/C=C2\SCCN(c3ccc(Cl)c(Cl)c3)C2=O)CC1,Potency,[1],inactive
same,Potency,[2],inactive
same,Potency,[3],48.6 µM (active)
same,Potency,[14],inactive
same,Potency,[16],50.5 µM (active)
same,Potency,[7],24.3 µM (active)
same,"activity change, positive = activation",[8],-79.7%
same,Potency,[9],38.9 µM (active)
same,Potency,[17],12.3 µM (active)
same,Potency,[10],inactive
same,Potency,[11],21.9 µM (active)
same,Potency,[12],43.6 µM (active)
same,Potency,[18],12.3 µM (active)
same,Potency,[20],12.3 µM (active)
CCOC(=O)OC(=O)OCC,Potency,[1],inactive
same,Potency,[2],inactive
same,Potency,[3],inactive
same,Potency,[5],inactive
same,Potency,[19],inactive
same,Potency,[15],inactive
same,Potency,[6],inactive
same,Potency,[16],inactive
same,Potency,[9],inactive
same,Potency,[17],inactive
same,Potency,[10],inactive
same,Potency,[11],inactive
same,Potency,[12],inactive
same,Potency,[18],inactive
same,Potency,[13],inactive
same,max response,[20],18.5%
CCCCCCCCc1ccc(Nc2ccc(CCCCCCCC)cc2)cc1,Potency,[1],inactive
same,Potency,[2],inactive
same,Potency,[3],inactive
same,Potency,[4],11.9 µM (active)
same,Potency,[14],inactive
same,Potency,[5],inactive
same,Potency,[19],inactive
same,Potency,[6],inactive
same,Potency,[16],inactive
same,Potency,[7],inactive
same,"activity change, positive = activation",[8],-4.1% [at 42.5 µM]
same,Potency,[9],inactive
same,Potency,[17],inactive
same,Potency,[10],inactive
same,Potency,[11],inactive
same,Potency,[12],inactive
same,Potency,[18],inactive
same,Potency,[13],inactive
